Screening data from PubChem.
AMA1 RON2 block – disrupts binding of P. falciparum AMA1 to RON2; AlphaScreen AMA1-biotinylated RON2 peptide binding; actives 0.2% (n = 360,000); Potency, µM (doses to about 58.2 µM), for inactives: top-dose activity change, negative = inhibition, most hits filed as inhibitors;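 note: potency is the fitted concentration of half-maximal effect; 0% = vehicle wells and -100% = peptide control; nearly all actives have a fitted effect of over 45% in size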
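AMA1 (3D7) with his tag at 25 nM final met compounds first, then biotinylated RON2 peptide at 25 nM; detection used donor plus acceptor beads, 10 µg/mL apiece, read by AlphaScreen after 30 min at room temperature.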
CHX counter – affects cycloheximide protein synthesis inhibition readout, counter-screen; cell reporter, cycloheximide protein synthesis inhibition counterscreen; max response, %; actives 12% (n = 300,000); in the data active = max response mostly above about 13%, no sharp cut-off; inactive = mostly below about 14%; note: read at 38.3 µM for the half of the compounds with a filed dose; 0% is about no effect
Shiga inhibitor – inhibitors of Shiga toxin in Vero cells | inhibition, % at 38.7 µM | Vero cells, Shiga toxin protein synthesis inhibition reporter | AID 2315 | actives 9.2% (n = 290,000); in the data active = inhibition mostly above about 28%, no sharp cut-off; inactive = mostly below about 43%; note: 0% is about no effect
HCV inh – blocks hepatitis C virus; Huh7.5.1 HCVcc-Cre infection, luciferase reporter, 44 h; Potency, µM (titrated, usually from 41.8 µM), inactives show at the highest dose activity change, negative = inhibition, usual class: inhibitors; actives 3.4% (n = 340,000); note: potency is the fitted concentration of half-maximal effect; % is set by controls: 0 for no effect and ±100 for the full control effect
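Compounds are dispensed onto cells plated 4 h earlier at 1,000 per well, with HCVcc-Cre virus (about 0.5 moi) added next. Following 44 h of culture, luminescent signal is measured for 15 sec after 15 min with substrate at room temperature.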
Pf growth 48h – inhibits P. falciparum growth in the first generation, 48 h; Potency, µM (doses to about 28.7 µM), for inactives: top-dose activity change, negative = inhibition, actives largely listed as inhibitors; AID 504832; actives 5.9% (n = 310,000); P. falciparum luciferase growth in erythrocytes, 48 h; note: potency is the fitted concentration of half-maximal effect; % is set by controls: 0 for no effect and ±100 for the full control effect
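Here the parasites carry a stable luciferase gene and grow inside erythrocytes in Albumax-based RPMI medium with compound for one erythrocytic cycle. Activity is scored as loss of luminescent signal.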
Pf growth 96h – inhibits malaria parasite growth, 96 h. actives 6.9% (n = 320,000). Potency, µM (series often up to 28.7 µM), without a hit: at the top dose activity change, negative = inhibition, most hits filed as inhibitors. P. falciparum luciferase reporter growth, 96 h; note: potency is the fitted concentration of half-maximal effect; % is set by controls: 0 for no effect and ±100 for the full control effect
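Two parasite generations (96 h, 37 C, 5% CO2) of compound exposure in infected erythrocytes (0.05% parasitemia, 2% hematocrit). Luciferase-reporter P. falciparum; decreased luminescence indicates inhibited growth, aimed at apicoplast-acting delayed death.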
The depositor's hits bear a star; [ ] = another dose, or the depositor's remark. Most compounds without a hit are left out; they make up all but 21% or so of the library. Unless noted, calls come from the whole dose curve; as a rule, active = well fitted curve in the direction sought with a large enough effect; inconclusive = small, poorly fitted or top-dose-only effect, or another doubt; inactive = no such curve, though single readings can be large; an effect the other way counts as inactive or inconclusive.

`Cc1occc1C(=O)N=Nc1c(O)[nH]c2ccc(Br)cc12` gave CHX counter 33*, Shiga inhibitor 75*, HCV inh 4%, Pf growth 48h 139% and Pf growth 96h 4.1µM*.
Screening O=C(c1cc(-c2ccccc2)on1)N1CCC2(CC1)OCCO2 returned CHX counter 32*, Shiga inhibitor 79*, Pf growth 48h 61% and Pf growth 96h 20%.
For COC(=O)c1c(-c2c(Cl)cccc2Cl)noc1NC(=O)NN1CCOCC1 the results were AMA1 RON2 block 3%, CHX counter -2, Shiga inhibitor -10, HCV inh -3%, Pf growth 48h 13µM* and Pf growth 96h 1.3µM*.
Screening Cc1ccc(CN(C)C(=O)CSc2nnc3n2CCCCC3)c(C)c1 returned AMA1 RON2 block -5%, HCV inh -7%, Pf growth 48h inconclusive and Pf growth 96h 7.4µM*.
Nc1ncnc2c1ncn2[C@@H]1O[C@H](C(=O)NCC2CCN(Cc3ccccc3)CC2)[C@@H](O)[C@H]1O was read as AMA1 RON2 block 4%.
Screening Oc1ccc2ccccc2c1C=Nc1ccccc1-c1nc2ccccc2[nH]1 returned AMA1 RON2 block 14%, CHX counter 43*, Shiga inhibitor 59*, HCV inh 11µM* and Pf growth 96h inconclusive.
`CC(=O)c1cc2c(=O)c3ccccc3oc2nc1C` gave AMA1 RON2 block -2% and HCV inh -10%.
`O=C(NNC(=S)NC(=O)c1ccco1)c1ccc(NC(=O)c2ccccc2)cc1` gave AMA1 RON2 block 60%, CHX counter -8, Shiga inhibitor -9, HCV inh inconclusive, Pf growth 48h inconclusive and Pf growth 96h 61%.
CC(=O)OCC(=O)[C@@]1(O)CC[C@H]2[C@@H]3CCC4=CC(=O)C=C[C@]4(C)[C@H]3C(=O)C[C@@]21C was read as AMA1 RON2 block 3%, CHX counter -4, Shiga inhibitor -6, HCV inh 6%, Pf growth 48h 0% and Pf growth 96h -24%.
CCOc1ccc(/C=C/C(=O)c2ccccc2)cc1OC was read as AMA1 RON2 block -9%, CHX counter 56*, Shiga inhibitor 80*, HCV inh 10%, Pf growth 48h 37% and Pf growth 96h -12%.
Screening Cc1cc(/C=N/Nc2nc(N3CCOCC3)nc(N3CCOCC3)n2)c(C)n1-c1ccccc1 returned AMA1 RON2 block 24%, CHX counter 9, Shiga inhibitor 5, HCV inh inconclusive, Pf growth 48h 9.3µM* and Pf growth 96h 62%.
Cc1ccc(C[C@@H](NS(=O)(=O)c2ccc(C(=O)O)cc2)C(=O)O)cc1 was read as CHX counter -5, Shiga inhibitor -11, Pf growth 48h -23% and Pf growth 96h 16%.
`CCCCC(=O)NS(=O)(=O)c1ccc(N=NN(CC)CC)cc1` gave AMA1 RON2 block -9%, CHX counter 0, Shiga inhibitor -11, HCV inh -1%, Pf growth 48h -2% and Pf growth 96h -12%.
Screening O=C(CSc1nnc(-c2cccnc2)n1Cc1ccco1)NCc1ccc2c(c1)OCO2 returned AMA1 RON2 block -10%, CHX counter -4, Shiga inhibitor -1, HCV inh 0%, Pf growth 48h 4% and Pf growth 96h inconclusive.
Oc1ccccc1/C=N/N1CCN(c2ccccn2)CC1 was read as AMA1 RON2 block inconclusive, CHX counter 37*, Shiga inhibitor 90*, HCV inh 10%, Pf growth 48h 86% and Pf growth 96h 42%.
For CC(=O)Nc1cc(-c2ccccc2)nn1Cc1ccc(Cl)cc1 the results were AMA1 RON2 block 1%, CHX counter -3, Shiga inhibitor 16, HCV inh -7%, Pf growth 48h 22% and Pf growth 96h 30%.
`OCC[C@@H]1C[C@H](O)[C@@H](O)[C@@]2(Cc3ccccc3O2)O1` gave AMA1 RON2 block 10%, CHX counter 2, Shiga inhibitor -8, HCV inh 6%, Pf growth 48h 37% and Pf growth 96h 49%.
Screening CCOC(=O)c1c(C)[nH]c(C)c1S(=O)(=O)N1CCN(c2ccc(F)cc2)CC1 returned AMA1 RON2 block -14%, CHX counter -1, Shiga inhibitor 12, HCV inh 5%, Pf growth 48h -6% and Pf growth 96h 8.3µM*.
Screening CCn1c(C)nc2cc(C(=O)NN=Cc3ccccc3OC(F)F)ccc21 returned AMA1 RON2 block 9% and HCV inh inconclusive.
`C[C@H]1CN([C@@H](C)CO)C(=O)CCCn2nncc2CO[C@@H]1CN(C)S(=O)(=O)c1ccc(-n2cccn2)cc1` gave AMA1 RON2 block -6%.
For CCN(CC)CCN1C(=O)C(=O)/C(=C(/O)c2ccc(OC(C)C)cc2)C1c1cccs1 (stereo unspecified) the results were AMA1 RON2 block 1%, CHX counter 45*, Shiga inhibitor 85*, HCV inh 22%, Pf growth 48h 88% and Pf growth 96h 71%.
O=C1NC(c2ccc(Cl)cc2)=COc2ccccc21 was read as AMA1 RON2 block -10%, CHX counter 17, Shiga inhibitor 3, HCV inh 24%, Pf growth 48h 36% and Pf growth 96h 38%.
Screening C[C@H](NC(=O)c1nc[nH]c1C(=O)NC(c1ccccc1)c1ccccc1)C(=O)OCc1ccccc1 returned AMA1 RON2 block 128%, CHX counter -6, Shiga inhibitor -7, HCV inh 6%, Pf growth 48h 10µM* and Pf growth 96h inconclusive.
For Cc1ccc(C(=O)NCC(=O)NCCSc2ccc(Br)cc2)cc1 the results were AMA1 RON2 block -3%, HCV inh -11%, Pf growth 48h -30% and Pf growth 96h 22%.
For COc1cccc(NC(=O)n2ncc3c(C)cccc32)c1 the results were AMA1 RON2 block -1%, CHX counter 32*, Shiga inhibitor 54*, HCV inh -9% and Pf growth 96h 145%.
CN1CCN(c2cccc3c2C(=O)c2ccccc2C3=O)CC1 was read as AMA1 RON2 block -20%, CHX counter 36*, Shiga inhibitor 47*, HCV inh inconclusive, Pf growth 48h inconclusive and Pf growth 96h -10%.
